The source of these data is PubChem BioAssay (Tox21).

Inconclusive results are not listed. The source made the active and inactive calls. Unless noted, the call rests on the fitted dose curve; in most records, active means well fitted curve in the direction sought with a large enough effect in the repeat runs; inconclusive means weak or mixed curves; inactive means no such curve, though single readings can be large; an effect the other way counts as inactive or inconclusive.

Assay [1] has as its target Retinoic acid receptor RXR-alpha (Homo sapiens) (UniProt P19793). As to the kind of experiment: qHTS assay to identify small molecule agonists of the RXR signaling pathway (AID 1159527; calls by dose curve; further: nearly all actives have a fitted effect of over 35% in size). Put shortly: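 GeneBLAzer RXR-alpha-UAS-bla HEK 293T cells in 2% charcoal-stripped FBS medium were exposed to compounds for 16 hr at 37 C in agonist mode. Beta-lactamase reporter read as 460/530 nm FRET ratio after 2 hr substrate loading.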

A short description of assay [2]: qHTS assay to identify small molecule agonists of the RXR signaling pathway - cell viability counter screen (AID 1159529). Further: nearly all actives have a fitted effect of over 50% in size. Further: potency means the concentration at half of the fitted maximal effect. In short, it runs like this:
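RXR-alpha-UAS-bla HEK 293T cells in medium with 2% charcoal-stripped FBS were pre-incubated 5 hr, then compound-treated 16 hr at 37 C. Viability was read by CellTiter-Glo luminescence in the same wells as the beta-lactamase assay, with tetraoctyl ammonium bromide as positive control.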
On the technique in general: In qHTS, concentration-response curves come from the screen itself.

Assay [3] can be described thus: qHTS assay to identify small molecule antagonists of the retinoid acid receptor (RAR) signaling pathway - cell viability counter screen (AID 1159551). Further: nearly all actives have a fitted effect of over 35% in size. Further: potency means the concentration at half of the fitted maximal effect. Put shortly:
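ATP-based viability, C3RL4 cells, 6 h at 37 C with 1 uM final retinol co-added after compound; luminescence read 30 min post CellTiter-Glo, RT.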

Assay [4] is described as follows: qHTS assay to identify small molecule antagonists of the estrogen related receptor (ERR) signaling pathway from Tox21 library - cell viability counter screen (AID 1224834). Further: nearly all actives have a fitted effect of over 30% in size. Further: potency means the concentration at half of the fitted maximal effect. In short, it runs like this:
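Compounds in DMSO were pinned onto ERR cells that had been incubated for 6 h, and the plates were held at 37 C for 17.5 h. CellTiter-Fluor reagent was then added and fluorescence was measured after 30 min.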

In assay [5] the target is Luciferin 4-monooxygenase (Photinus pyralis) (UniProt P08659). As to the kind of experiment: qHTS assay to identify small molecule inhibitors of firefly luciferase (AID 1224835). Further: nearly all actives have a fitted effect of over 25% in size. Further: potency means the concentration at half of the fitted maximal effect. Put shortly: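 Biochemical qHTS: compounds run as interplate titrations against purified firefly enzyme, with D-luciferin and ATP each at its KM concentration. Light output recorded by CCD imaging.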

Assay [6] is described as follows: qHTS assay to identify small molecule antagonists of the constitutive androstane receptor (CAR) signaling pathway - cell viability counter screen (AID 1224837). Further: nearly all actives have a fitted effect of over 45% in size. Further: potency means the concentration at half of the fitted maximal effect. In short, it runs like this: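 Cells are seeded, rested 4 hr at 37 C/5% CO2, dosed with compound (15-point series) and 50 nM CITCO, incubated a further 23 hr, and then CellTiter-Fluor reagent is added before fluorescence is read. The line is HepG2 with stable hCAR and CYP2B6-2.2kb.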

Assay [7] has as its target Nuclear receptor subfamily 1 group I member 3 (Homo sapiens) (UniProt Q14994). Description: qHTS assay to identify small molecule antagonists of the constitutive androstane receptor (CAR) signaling pathway (AID 1224838).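 Further: HepG2 cells stably expressing hCAR with CYP2B6 luciferase reporter stimulated by CITCO; nearly all actives have a fitted effect of over 40% in size.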 Further: potency means the concentration at half of the fitted maximal effect. In short, it runs like this:
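Luminescence from a CYP2B6-2.2kb promoter reporter in hCAR-expressing HepG2 cells reflects CAR signaling. Cells received compounds at 15 concentrations and 50 nM CITCO (final), then incubated 24 h at 37 C/5% CO2.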

The nature of assay [8]: qHTS assay to identify small molecule antagonists of the estrogen related receptor signaling pathway with the pleiotropic PPARgamma coactivator (PGC) from Tox21 10K library - cell viability counter screen (AID 1224840; active means well fitted cell-killing curve with a large enough effect in the repeat runs, not every such curve was filed as active; further: nearly all actives have a fitted effect of over 40% in size; further: potency means the concentration at half of the fitted maximal effect). Put shortly:
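Cell viability is measured by CellTiter-Fluor fluorescence in PGC/ERR cells that receive compounds after a 6-hour attachment period and are then incubated 17.5 hours at 37 C.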

Assay [9] is described as follows: qHTS assay to identify small molecule antagonists of the retinoic acid receptor (RAR) signaling pathway (AID 1159552; further: nearly all actives have a fitted effect of over 50% in size; further: potency means the concentration at half of the fitted maximal effect). Put shortly: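 Retinol signaling pathway inhibitors screened in C3RL4 RARE-luciferase reporter cells seeded overnight at 37 C, then compounds added with 1 uM (final) retinol as pathway substrate. After 6 hr at 37 C, luciferase luminescence read after 30 min at room temperature.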

Assay [10] in a line: qHTS assay to identify small molecule agonists of the retinoic acid receptor (RAR) signaling pathway (AID 1159553). Put shortly:
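Quantitative high-throughput format: the Tox21 10K library was tested on C3RL4 RARE-luciferase cells for 6 hr at 37 C and 5% CO2, with luminescence measured after a 30 min room-temperature reagent step.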

A short description of assay [11]: qHTS assay to identify small molecule agonists of the constitutive androstane receptor (CAR) signaling pathway - cell viability counter screen (AID 1224836). Further: nearly all actives have a fitted effect of over 45% in size. Further: potency means the concentration at half of the fitted maximal effect. In short, it runs like this:
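HepG2 cells stably carrying hCAR and a CYP2B6-2.2kb reporter; 15-concentration compounds plus PK11195 (final 0.75 uM), 23 hr at 37 C/5% CO2. Viability read by CellTiter-Fluor fluorescence.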

The nature of assay [12]: qHTS assay to identify small molecule antagonists of the estrogen related receptor signaling pathway with the pleiotropic PPARgamma coactivator (PGC) from Tox21 10K library (AID 1224841; call rule not given here; further: actives are mostly falling curves and most rising ones were filed inactive; nearly all actives have a fitted effect of over 50% in size; further: potency means the concentration at half of the fitted maximal effect). Put shortly: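 Cells stably carrying the PGC/ERR reporter, seeded at 2,000 per well, received pin-transferred compounds 6 h post-plating. Exposure lasted 18 h at 37 C. Signal: One-Glo luminescence.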

The nature of assay [13]: qHTS assay to identify small molecule agonists of the estrogen related receptor signaling pathway with the pleiotropic PPARgamma coactivator (PGC) from Tox21 10K library (AID 1224842). Further: nearly all actives have a fitted effect of over 15% in size. In short, it runs like this:
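PGC/ERR reporter cell line, 2,000 cells per well, incubated 6 h at 37 C before 23 nL compound in DMSO was added. After 18 h at 37 C, One-Glo luminescence read following 30 min at room temperature.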

The nature of assay [14]: qHTS assay to identify small molecule antagonists of the estrogen related receptor (ERR) signaling pathway - cell viability counter screen (AID 1224818).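 Further: series mostly up to about 46 µM; viability measured after 17.5 h of compound exposure.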 Put shortly:
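Quantitative high-throughput viability counter screen in ERR cells. Compounds (DMSO) incubated 17.5 h at 37 C; read-out was CellTiter-Fluor fluorescence.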

Assay [15] in a line: qHTS assay to identify small molecule antagonists of the estrogen related receptor (ERR) signaling pathway (AID 1224819;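 further: luminescence from an ERR-driven luciferase reporter measured with One-Glo reagent; series mostly up to about 46 µM; nearly all actives have a fitted effect of over 50% in size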). Put shortly:
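ERR reporter cell line (NTP) plated at 2,000 cells/well, settled 6 h at 37C/5% CO2, then exposed to LOPAC compounds for 18 h at 37C. One-Glo luciferase luminescence read after 30 min at room temperature.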

Assay [16] is described as follows: qHTS assay to identify small molecule agonists of the estrogen related receptor (ERR) signaling pathway (AID 1224820). Put shortly:
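An ERR cell line provided by NTP was seeded at 2,000 cells per well and allowed to settle for 6 h before compounds in DMSO were added. After 18 h at 37 C, luciferase activity was measured by One-Glo luminescence.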

Assay [17] concerns estrogen-related receptor alpha (ERRalpha) with PGC-1alpha coactivator, human. As to the kind of experiment: qHTS assay to identify small molecule antagonists of the estrogen related receptor signaling pathway with the pleiotropic PPARgamma coactivator (PGC) (AID 1224821; calls by dose curve). Put shortly:
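A PGC/ERR cell line supplied by NTP is seeded, allowed 6 h at 37 C, and treated with test compounds in DMSO for 18 h. Signal is then measured as luciferase luminescence using One-Glo.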

The nature of assay [18]: qHTS assay to identify small molecule antagonists of the estrogen related receptor signaling pathway with the pleiotropic PPARgamma coactivator (PGC) cell viability counter screen (AID 1224822; further: series mostly up to about 46 µM). Put shortly:
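Cytotoxicity in the PGC/ERR cell line is assessed with CellTiter-Fluor, read as fluorescence intensity 30 min after reagent addition, following 17.5 h compound treatment at 37 C.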

Assay [19] is described as follows: qHTS assay to identify small molecule agonists of the estrogen related receptor signaling pathway with the pleiotropic PPARgamma coactivator (PGC) (AID 1224823). Put shortly: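 Compounds dissolved in DMSO are added by pin tool to PGC/ERR cells that have settled for 6 h, and incubation continues 18 h at 37 C. Reporter output is measured as One-Glo luminescence.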

Assay [20] deals with Nuclear receptor subfamily 1 group I member 3 (Homo sapiens) (UniProt Q14994). Description: qHTS assay to identify small molecule agonists of the constitutive androstane receptor (CAR) signaling pathway (AID 1224839). Further: series mostly up to about 92 µM; nearly all actives have a fitted effect of over 15% in size. In short, it runs like this: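 HepG2 cells stably co-transfected with hCAR and a CYP2B6-2.2kb luciferase reporter; compounds at 15 concentrations with 0.75 uM PK11195 present. After 24 hr at 37 C, luciferase read by ONE-Glo luminescence.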
Nuclear receptor subfamily 1 group I member 3 (Homo sapiens), sequence (Q14994 whole entry, looked up): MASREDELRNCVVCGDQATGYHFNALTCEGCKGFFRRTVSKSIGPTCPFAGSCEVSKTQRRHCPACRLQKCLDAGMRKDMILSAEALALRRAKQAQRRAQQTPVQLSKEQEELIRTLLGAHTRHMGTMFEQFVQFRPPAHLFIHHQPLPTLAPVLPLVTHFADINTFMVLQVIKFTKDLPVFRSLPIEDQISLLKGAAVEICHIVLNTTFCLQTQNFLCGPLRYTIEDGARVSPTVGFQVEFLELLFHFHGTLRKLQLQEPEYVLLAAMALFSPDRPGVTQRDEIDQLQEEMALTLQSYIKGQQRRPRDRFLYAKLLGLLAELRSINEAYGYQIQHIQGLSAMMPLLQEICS

Luciferin 4-monooxygenase (Photinus pyralis), sequence (P08659 whole entry, looked up): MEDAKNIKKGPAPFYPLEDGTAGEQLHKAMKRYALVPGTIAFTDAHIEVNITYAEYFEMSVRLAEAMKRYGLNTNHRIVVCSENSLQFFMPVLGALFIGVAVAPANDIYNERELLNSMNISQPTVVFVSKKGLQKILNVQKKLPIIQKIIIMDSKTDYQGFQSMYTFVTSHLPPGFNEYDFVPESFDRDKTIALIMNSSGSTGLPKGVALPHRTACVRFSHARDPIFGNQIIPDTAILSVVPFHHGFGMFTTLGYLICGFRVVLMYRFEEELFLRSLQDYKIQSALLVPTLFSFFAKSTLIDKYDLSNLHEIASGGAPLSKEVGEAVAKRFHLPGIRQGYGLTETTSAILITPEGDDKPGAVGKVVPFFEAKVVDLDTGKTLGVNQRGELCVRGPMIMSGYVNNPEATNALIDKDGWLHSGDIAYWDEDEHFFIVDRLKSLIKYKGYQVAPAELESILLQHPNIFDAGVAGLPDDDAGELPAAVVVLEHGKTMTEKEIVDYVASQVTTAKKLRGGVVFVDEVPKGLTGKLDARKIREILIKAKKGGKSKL
Retinoic acid receptor RXR-alpha (Homo sapiens), sequence (P19793 whole entry, looked up): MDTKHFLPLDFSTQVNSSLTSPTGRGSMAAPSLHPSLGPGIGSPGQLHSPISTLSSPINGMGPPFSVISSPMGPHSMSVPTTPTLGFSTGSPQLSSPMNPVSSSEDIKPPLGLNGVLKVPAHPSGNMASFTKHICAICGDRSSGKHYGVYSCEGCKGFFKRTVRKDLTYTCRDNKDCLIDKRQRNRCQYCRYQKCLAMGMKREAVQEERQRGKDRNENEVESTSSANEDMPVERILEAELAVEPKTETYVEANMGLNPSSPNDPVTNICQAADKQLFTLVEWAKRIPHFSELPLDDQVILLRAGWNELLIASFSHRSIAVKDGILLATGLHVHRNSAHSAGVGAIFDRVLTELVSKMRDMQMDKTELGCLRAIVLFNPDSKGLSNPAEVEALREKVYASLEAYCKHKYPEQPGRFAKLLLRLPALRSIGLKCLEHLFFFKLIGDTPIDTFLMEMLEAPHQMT

Regarding `O=C(Nc1ccc(C(=O)O)c(O)c1)c1ccccc1`, the Potency entry in assay [1], in [2], in assay [3], in [4], in [6] and in assay [7] was “inactive” in each case. Also, in assay [8], the Potency entry is “inactive”. Besides, in assay [5], the Potency was 27.5 µM (active).

`CC(C)COC(=O)COc1cc(Cl)c(Cl)cc1Cl`: the Potency entry in assay [1], in assay [3], in assay [9], in assay [10], in assay [11] and in assay [6] was “inactive” each time. For the same molecule, the Potency entry in assay [7], in assay [8], in assay [12] and in assay [13] was “inactive” each time.

For the molecule `CCN(CC)c1ccc(C(=C2C=CC(=[N+](CC)CC)C=C2)c2ccc(S(=O)(=O)O)cc2S(=O)(=O)[O-])cc1`, the Potency result in assay [1] and in assay [13] was “inactive” throughout. In addition, the Potency in assay [3] was 15.4 µM (active); in [9] it was 24.3 µM (active); in [5], 8.94 µM (active); in [11] it was 24.3 µM (active); in assay [6] it was 27.3 µM (active); in [8] it was 27.3 µM (active). For the same molecule, in assay [12], the Potency was 8.63 µM (active).

For `O=NN(CCCl)C(=O)NCCCl`, the Potency result in [2], in assay [3], in [15], in assay [17], in assay [4] and in assay [5] was “inactive” in each case. For the same molecule, the Potency entry in assay [11], in [6], in assay [7], in [8], in assay [12] and in [13] was “inactive” throughout. Further, the outcome in assay [14], in assay [16], in assay [18] and in assay [19] was inactive.

For `CCCCCCCCCCCSCC(=O)O`, in [2], the Potency is 19.5 µM (active). Also, the Potency entry in assay [3], in [9], in assay [10], in assay [4], in assay [11] and in assay [6] was “inactive” throughout. Moreover, the Potency entry in assay [7], in assay [20], in [12] and in [13] was “inactive” in each case.

As for `CCCCCc1ccco1`, the Potency entry in [2], in [3], in assay [10], in [5], in [11] and in [6] was “inactive” each time. In addition, the Potency entry in assay [7], in [20] and in assay [8] was “inactive” in each case.

On to `COC(=O)Nc1nc2ccc(C(=O)C3CC3)cc2[nH]1`, for which the Potency result in assay [2], in assay [3], in assay [9], in assay [11], in [6] and in assay [8] was “inactive” in each case. Moreover, the Potency in assay [5] is 19.5 µM (active).

As for `CC(=O)OCC(=O)[C@@]1(OC(C)=O)[C@@H](C)C[C@H]2[C@@H]3C[C@H](F)C4=CC(=O)C=C[C@]4(C)[C@@]3(F)[C@@H](O)C[C@@]21C`, the Potency entry in assay [2], in [3], in [9], in [4], in assay [5] and in assay [11] was “inactive” in each case. Moreover, the Potency result in assay [6], in assay [7] and in [8] was “inactive” in each case.

Regarding `CCCCOC(=O)CCCCC(=O)OCCCC`, the Potency entry in [2], in assay [3], in assay [9], in assay [10], in [5] and in [11] was “inactive” in each case. For the same molecule, the Potency result in [6], in [8], in assay [12] and in assay [13] was “inactive” each time.

On to `Cc1c(C2(c3cc(Br)c(O)c(Br)c3C)OS(=O)(=O)c3ccccc32)cc(Br)c(O)c1Br`, for which the Potency entry in [2], in assay [20] and in [13] was “inactive” in each case. Further, the Potency in [3] was 7.47 µM (active); in assay [9], 13.3 µM (active); in assay [4], 14.9 µM (active); in assay [5], 8.67 µM (active); in [11] it was 14.9 µM (active); in assay [6], 18.8 µM (active). Besides, the results for the Potency in assay [7], in assay [8] and in [12] were 11.8 µM (active), 18.8 µM (active) and 11.8 µM (active), respectively.
